Results reported in PubChem BioAssay (Tox21).
Several values for one entry are separate records, joined by “and”; a condition that tells them apart may be missing. Equal values may be shown once. Records with an inconclusive call do not appear. Entries that show only a call come without a potency. Activity calls are given as the source filed them. The call rests on the fitted dose curve; in most records, active means well fitted inhibition curve with a large enough effect in the repeat runs; inconclusive means weak or mixed curves; inactive means no such curve, though single readings can be large or run the other way.

Assay: qHTS assay to identify small molecule antagonists of the thyroid receptor (TR) signaling pathway (AID 743065); further: nearly all actives have a fitted effect of over 55% in size
Conditions: GH3.TRE-Luc, T3-stimulated luciferase inhibition, 23.5 h; series mostly up to 70.3 µM
Source text: U.S. Tox21 Program National Center for Advancing Translational Sciences [NCATS] NIH Chemical Genomics Center [NCGC] U.S. Environmental Protection Agency [EPA] National Institutes of Environmental Health Sciences [NIEHS] National Toxicology Program [NTP] U.S. Food and Drug Administration [FDA] Tox21 Assay Overview: Thyroid receptor (TR), a nuclear hormone receptor, plays an important role in development, proliferation, differentiation, metabolism, brain function, and cardiovascular system. […] To profile the Tox21 10K compound library in TR signaling, a cell-based GH3-TRE-Luc assay (GH3.TRE-Luc cell line, developed by the laboratory of Dr. Albertinka J. Murk, Wageningen University) was used to measure the inhibition of TR. GH3 (rat pituitary tumor) cells stably expressing a TR activity sensor consisting of two TR response elements and a luciferase reporter gene.
Tox21 Assay Protocol Summary: GH3.TRE-Luc cells were dispensed at 1500 cells/4 uL/well into 1536-well white solid bottom plates using a Multidrop Combi dispenser (Thermo Fisher Scientific Inc., Waltham, MA). After the assay plates were incubated at 37 C for 4 hours, 23 nL of library compound or DMSO controls was transferred to the assay plates by a pintool station (Kalypsys, San Diego, CA), followed by addition of 1 ul of T3 (1 nM, final concentration in the wells) to stimulate TR transactivation. The assay plates were incubated at 37 C for 23.5 h, and then 1 uL of CellTiter-Fluor reagent (Promega, Madision, WI) of measuring cytotoxicity was added to each well using a Bioraptr Flying Reagent Dispenser (FRD) workstation (Beckman Coulter, Indianapolis, IN, USA). The plates were incubated at 37 C and 5% CO2 for additional 30 min, and fluorescence intensity was measured by a ViewLux plate reader (PerkinElmer, Shelton, CT). For measuring luciferase reporter gene activity, 4 uL of ONE-Glo Luciferase Assay reagent (Promega) was added to each well using a Bioraptr FRD (Beckman Coulter), followed by 30 min incubation at room temperature. The luminescence intensity of plates was recorded by a ViewLux plate reader (PerkinElmer, Shelton, CT).
Potency means the concentration at half of the fitted maximal effect.

| Structure (SMILES) | Potency |
| --- | --- |
| Cc1cnc(NC(=O)C2=C(O)c3ccccc3S(=O)(=O)N2C)s1 | inactive |
| OC[C@@H](O)[C@@H](O)[C@H](O)[C@H](O)CO | inactive |
| COCCOCCOC | inactive |
| CCN(CC)CCOC(=O)c1ccc(N)cc1 | inactive |
| OCCCc1ccccc1 | inactive |
| Cc1c(N(C)C)c(=O)n(-c2ccccc2)n1C | inactive |
| CC(C)(C)CC(C)(C)c1ccc(O)c(-n2nc3ccccc3n2)c1 | 21.1 µM (active) and 62 µM (active) and 27.3 µM (active) |
| CC(=O)CCC(C)C | inactive |
| COc1ccc(O)cc1 | inactive |
| C[C@]12C[C@H](O)[C@H]3[C@@H](CCC4=CC(=O)CC[C@@]43C)[C@@H]1CC[C@@H]2C(=O)CO | inactive |
| C[C@]12C=CC(=O)C=C1CC[C@@H]1[C@@H]2C(=O)C[C@@]2(C)[C@H]1CC[C@]2(O)C(=O)CO | inactive |
| NC(=O)N/N=C/c1ccc([N+](=O)[O-])o1 | inactive |
| CCCCCCCC(=O)OCC(O)CO (stereo not given) | inactive |
| O=C(O)CCCCC1CCSS1 (stereo not given) | inactive |
| N[C@@H](Cc1c[nH]c2ccccc12)C(=O)O | inactive |
| NC(=O)NO | inactive |
| CCCCCCCCCCCCCC(=O)OC(C)C | inactive |
| COC1=CC(=O)C[C@@H](C)[C@]12Oc1c(Cl)c(OC)cc(OC)c1C2=O | 11.9 µM (active) and 27.1 µM (active) and 27.3 µM (active) |
| O=c1cc[nH]c(=O)[nH]1 | inactive |
| CC(C)CC(C)CC(O)CC(C)C (stereo not given) | inactive |

| Structure (SMILES) | Potency |
| --- | --- |
| CC(=O)c1ccc(S(=O)(=O)NC(=O)NC2CCCCC2)cc1 | inactive |
| COc1ccc(C(=O)c2ccccc2)c(O)c1 | inactive |
| C#C[C@]1(O)CC[C@H]2[C@@H]3CCc4cc(O)ccc4[C@H]3CC[C@@]21C | 16.8 µM (active) and 17.1 µM (active) and 13.7 µM (active) |
| C=CC(=O)NC(C)(C)CS(=O)(=O)O | inactive |
| CCOCCO | inactive |
| CC(=O)/C=C/C1=C(C)CCCC1(C)C | inactive |
| CN(C)C=O | inactive |
| CC(C)(C)NCC(O)c1ccc(O)c(CO)c1 (stereo not given) | inactive |
| Cn1cnc2c1c(=O)[nH]c(=O)n2C | inactive |
| CC(C)Cc1ccc(C(C)C(=O)O)cc1 (stereo not given) | inactive |
| O=C(O)CN(CC(=O)O)CC(=O)O | inactive |
| NC(=O)OCC(COC(N)=O)c1ccccc1 | inactive |
| Cc1cccc(Nc2cc(Cl)nc(SCC(=O)O)n2)c1C | inactive |
| Oc1cccc(O)c1 | inactive |
| C=C(C)OC(C)=O | inactive |
| C=CCOC(=O)CC(C)C | inactive |
| C[C@]12CC[C@@H]3c4ccc(O)cc4C[C@@H](CCCCCCCCCS(=O)CCCC(F)(F)C(F)(F)F)[C@H]3[C@@H]1CC[C@@H]2O (stereo not given in full) | 4.2 nM (active) and 0.7 nM (active) |
| CCc1cc(C(N)=S)ccn1 | inactive |
| Cc1ccc(O)c(-n2nc3ccccc3n2)c1 | inactive |
| NCCNc1cccc2ccccc12 | 26.6 µM (active) and 54.4 µM (active) and 59.6 µM (active) |
